Source: PubChem
NPC1 prom act – NPC1 promoter activation. Huh7 NPC1 promoter luciferase reporter, 24 h. AID 485313. Potency, µM (doses to about 9.22 µM), hits mostly activators. hit rate 2.4% among 320,000; note: nearly all actives have a fitted effect of over 60% in size
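Huh7 reporter cells (NPC1 promoter driving luciferase) are dosed with compound for 24 h at 37 °C, 5% CO2; luciferase detection reagent is then added and luminescence measured after 10 min at ambient temperature.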
FLuc modulator – firefly luciferase modulation, counter-screen for miR-21 project. Potency, µM (doses to about 57.5 µM), usual class: inhibitors. hit rate 6.9% among 360,000. P08659. AID 588342. purified FLuc, Km substrates, luminescence inhibition; note: nearly all actives have a fitted effect of over 55% in size
Target sequence (P08659 whole entry, looked up): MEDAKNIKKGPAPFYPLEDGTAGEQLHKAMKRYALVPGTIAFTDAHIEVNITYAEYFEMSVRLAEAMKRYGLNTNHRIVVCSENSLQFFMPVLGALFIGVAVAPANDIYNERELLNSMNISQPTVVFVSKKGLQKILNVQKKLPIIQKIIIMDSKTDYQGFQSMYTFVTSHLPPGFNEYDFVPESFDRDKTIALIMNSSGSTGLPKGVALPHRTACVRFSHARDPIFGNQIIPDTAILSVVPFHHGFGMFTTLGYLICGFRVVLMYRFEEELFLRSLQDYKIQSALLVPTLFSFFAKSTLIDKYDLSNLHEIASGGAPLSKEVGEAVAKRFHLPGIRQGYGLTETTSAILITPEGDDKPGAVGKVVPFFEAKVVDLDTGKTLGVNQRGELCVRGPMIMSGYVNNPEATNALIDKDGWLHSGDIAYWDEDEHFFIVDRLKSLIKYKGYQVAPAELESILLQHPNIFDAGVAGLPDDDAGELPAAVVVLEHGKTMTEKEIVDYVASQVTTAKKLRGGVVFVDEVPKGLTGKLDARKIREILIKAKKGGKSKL
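Purified P. pyralis luciferase (10nM final) with 10uM D-luciferin and 10uM ATP (Km levels) in 50mM Tris acetate pH 7.5, 10mM Mg acetate, 0.01% Tween-20, 0.05% BSA; qHTS 6-point titration, ~60 µM downward; luminescence read.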
SMN2 splice up – enhancers of SMN2 splice variant expression | HEK293 SMN2-luciferase splicing reporter, luminescence, 30-36 h | Potency, µM (doses to about 46.1 µM), actives largely listed as activators | hit rate 2.8% among 210,000; note: nearly all actives have a fitted effect of over 55% in size
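qHTS luciferase splicing reporter: luminescence rises when SMN2 exon 7 is included in transfected HEK293 cells. Compound exposure lasted 30-36 h at 37C, with 4.5 mM final sodium butyrate as control, followed by a ONE-Glo read.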
Luc counter – counter-screen: inhibitors of Kinase-Glo firefly luciferase; Q27757; Potency, µM (series often up to 38.3 µM), most hits filed as inhibitors; Kinase-Glo luciferase, ATP luminescence, 8 min; AID 1379; hit rate 0.28% among 200,000; note: nearly all actives have a fitted effect of over 60% in size
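Substrate mix (final 50 mM imidazole pH 7.2, 50 mM KCl, 7 mM MgCl2, 10 uM ATP, 0.01% Tween 20, 0.05% BSA) plus pin-tool compound, then Kinase-Glo detection mix; 8 min ambient, luminescence read.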
Rab9 promoter act – Rab9 promoter activation | Huh7 Rab9 promoter-luciferase reporter, luminescence, 24 h | Potency, µM (top dose mostly 9.22 µM), usual class: activators | hit rate 2.8% among 320,000; note: nearly all actives have a fitted effect of over 60% in size
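Promoter activation is measured as luciferase luminescence in Huh7 cells stably transfected with a Rab9 promoter–luciferase construct, following 24 h compound exposure at 37 °C and 10 min reagent incubation at ambient temperature.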
ELG1 genotoxic – inducers of genotoxicity in HEK293T ELG1-luciferase cells | HEK293T ELG1-luciferase reporter, luminescence, 16 h | Potency, µM (titrated, usually from 46 µM), most hits filed as activators | hit rate 1.3% among 330,000 | AID 504466; note: nearly all actives have a fitted effect of over 60% in size
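Luminescence read-out: rising ELG1-luciferase signal, reflecting elevated ELG1 protein under genetic stress, flags genotoxic compounds. Cells were treated for 16 hr at 37 °C before ONE-Glo detection.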
Numbers stand for hits; n = inactive; u = inconclusive; x = no result given; [ ] = remark or other dose. In the library only some 7.5% were active in any assay of this set; here they are far more common. Calls come from the whole dose curve; as a rule, active = well fitted curve in the direction sought with a large enough effect; inconclusive = small, poorly fitted or top-dose-only effect, or another doubt; inactive = no such curve, though single readings can be large; an effect the other way counts as inactive or inconclusive.

SMILES | NPC1 prom act | FLuc modulator | SMN2 splice up | Luc counter | Rab9 promoter act | ELG1 genotoxic
COc1ccc(-c2nsc(NC(=O)c3oc4ccc(Cl)cc4c3C)n2)cc1 | x | n | n | x | x | x
O=C(O)[C@@H](O)[C@@H](O)[C@@H](O)[C@@H](O)C(=O)O (tested in a mixture with another compound) | x | x | n | n | x | x
COc1ccc(/C=C2\SC(=S)N(CCC(=O)N3CCCCC3CCO)C2=O)cc1 (stereo not given) | n | u | x | x | n | n
COc1ccc(C(=O)Nc2nnc(SCc3cc(=O)c4cccc(F)c4[nH]3)s2)cc1 | x | 21µM | x | x | x | x
C=CCn1c(=O)c2c(nc(-c3ccccc3)n2C)n(C)c1=O | x | x | n | x | x | x
Cc1cc(C)nc(Nc2ccc(O)cc2)n1 | n | n | x | x | n | n
CCc1nnc(NS(=O)(=O)c2ccc(N/C=C\C(=O)c3ccc4ccccc4c3)cc2)s1 | n | u | n | n | n | n
COC(=O)CSc1nc(-c2cccs2)ccc1C#N | 1.78µM | u | 14.1µM | n | 2.24µM | 8.2µM
Cc1csc(NC(=O)c2nc3nccc(C)n3n2)n1 | u | u | n | n | u | u
NC(=O)c1ccc(-c2ncc(-c3ccccc3)o2)cc1 | 0.282µM | 2.13µM | 0.501µM | n | u | 0.184µM
CSc1nnc(-c2ccccc2)o1 | n | n | n | n | n | n
Cc1ccsc1C(=O)OCC(=O)N1CCc2ccccc2C1 | 2.82µM | 8.49µM | 25.1µM | n | 0.794µM | u
O=C(c1cc(-c2cccc(O)c2)on1)N1CCCCC1 | u | 3µM | u | n | u | 3.7µM
O=C1N=C(N2CCCCC2)S/C1=C\c1ccncc1 | n | n | x | x | n | n
Cn1cc(S(=O)(=O)N2CCCCCC2)cc1C(=O)N1CCN(c2ccccc2F)CC1 | x | n | x | x | x | x
CC(=O)OC(C(=O)Nc1nccs1)c1ccccc1 (stereo not given) | n | n | x | x | n | n
Cc1cccc(NC(=O)/C(C#N)=C/c2ccc(Cl)cc2)n1 | n | 2.4µM | x | x | n | n
CSc1ccccc1NC(=O)c1noc2c1CCC2 | n | u | n | n | n | 15µM
CCn1c(=O)cc(SCC(=O)Nc2ccc3c(c2)OCO3)c2ccccc21 | n | n | n | n | n | n
CSc1cccc(NC(=O)CC(c2cccs2)N2Cc3ccccc3C2=O)c1 (stereo not given) | x | n | x | x | x | x
CNc1ncnc2c1ncn2[C@@H]1O[C@H](CO)[C@H](O)[C@H]1O | x | x | u | n | x | x
COc1cccc(-c2cc(C(=O)NC3CCCCC3)no2)c1 | u | 6µM | x | x | 3.2µM | u
Cc1ccc(Nc2nc(=O)c3cccnc3s2)cc1 | 3.2µM | 12µM | n | n | 2.5µM | u
CNc1c(NC(=O)c2ccc(OC)c(OC)c2)c(=O)oc2ccccc12 | x | n | n | x | x | x
O=C(CNC(=O)c1ccccc1)NCC(=O)OCC(=O)c1ccc(F)cc1 | n | n | n | n | n | n
SMILES | NPC1 prom act | FLuc modulator | SMN2 splice up | Luc counter | Rab9 promoter act | ELG1 genotoxic
Cc1nn(CC(=O)NCCc2ccc(Cl)cc2)c(=O)c2cc3cc(F)ccc3n12 | x | n | n | x | x | x
COc1ccc(-c2n[nH]c(C)c2-c2ccc(Cl)cc2)c(O)c1 | n | n | n | n | n | n
Cc1csc2nc(-c3cccc(NC(=O)c4cccc(F)c4)c3)cn12 | x | 9.5µM | x | x | x | x
CCCCNC(=O)c1ccc2c(c1)NC(=O)C(CS(=O)(=O)Cc1cccc(C)c1)N2 (stereo not given) | x | n | x | x | x | x
CC(C)Sc1nnc(NC(=O)c2ccc3c(c2)OCO3)s1 | 2.2µM | 5.4µM | x | x | 1.4µM | u
Cc1ccc(OCC(=O)Nc2cccc(-c3nnc(-c4ccccc4)o3)c2)cc1 | u | u | 25µM | n | u | n
CN(C)/C=N/c1ncnc2c1cnn2-c1ccc(C(F)(F)F)cn1 | 2.51µM | 10.7µM | 14.1µM | n | u | u
O=C(Nc1ccc2[nH]ncc2c1)c1ccccc1 | 2.8µM | 13µM | x | x | 3.2µM | u
C#CC(C)(CC)NC(=O)c1cc2c(n(-c3ccc(Cl)cc3)c1=O)CC(C)(C)CC2=O (stereo not given) | x | n | n | x | x | x
CC(/C=N/NC(=O)Cc1cccs1)=C\c1ccco1 | u | u | n | n | u | n
O=S(=O)(c1ccc(-c2cc(C(F)(F)F)on2)s1)N1CCN(c2cccc(Cl)c2)CC1 | x | n | x | x | x | x
O=C(Nc1cccnc1)c1cc(-c2ccc3c(c2)OCO3)on1 | n | 0.48µM | n | u | n | u
Cn1ccc2cc(S(=O)(=O)N3CCN(C(=O)Nc4cccc(F)c4)CC3)ccc21 | x | n | x | x | x | x
Cc1ccc(-c2nn(C)c(=O)c3ccccc23)cc1S(=O)(=O)N1CCCC1 | n | n | n | n | n | 16µM
O=C(O)/C(=N/NC(=O)c1ccc(Cl)cc1)c1ccccc1 | n | 17µM | x | x | n | n
Cc1c(Cl)cccc1NC(=O)c1cc2sccc2n1Cc1ccc(F)cc1 | x | n | n | x | x | x
O=C(c1ccccc1)c1ccc2nc(N3CCN(c4ccc(F)cc4)CC3)c3nncn3c2c1 | x | n | n | x | x | x
CC(C)(C)c1nnc(NC(=O)COc2ccc3c(c2)OCO3)s1 | 3.5µM | 12µM | x | x | u | u
CN(C)c1cccc(-c2nnc(SCCCC#N)o2)c1 | 3.2µM | 6.7µM | 11µM | n | 2.2µM | u
CC(=O)Nc1ccc(S(=O)(=O)Nc2cccc(-c3ccc(N4CCC(C)CC4)nn3)c2)cc1 | x | 0.54µM | x | x | x | x
O=C(NC(=S)Nc1cc([N+](=O)[O-])ccc1O)c1cccnc1 | n | 17µM | n | n | u | n
Cc1ccc(C(=O)Nc2ncn[nH]2)cc1 | n | u | x | x | n | n
COc1cc(/C=c2\sc3nc(-c4ccncc4)nn3c2=O)ccc1OC(C)=O | n | 2.69µM | n | n | n | n
Cc1ccc(/C=C2/Sc3ccc(C(=O)NCCN4CCOCC4)cc3NC2=O)cc1 | n | u | x | x | n | n
CCOC(=O)C1=C(C)N=C2SCCC(=O)N2C1c1ccc(OCc2ccccc2)c(OC)c1 (stereo not given) | x | n | n | x | x | x
SMILES | NPC1 prom act | FLuc modulator | SMN2 splice up | Luc counter | Rab9 promoter act | ELG1 genotoxic
O=C(Nc1ccc(OCC(=O)N2CCC(Cc3ccccc3)CC2)cc1)c1ccco1 | n | 27µM | n | n | n | n
COc1ccc(S(=O)(=O)n2nc(-c3ccco3)nc2NCc2ccc(N(C)C)cc2)cc1 | x | n | x | x | x | x
O=C(Nn1cnnc1)c1cc2c(s1)CCCC2 | n | 21.3µM | n | n | n | n
Cc1cccc(NC(=O)C2CCCN(S(=O)(=O)c3ccc(Br)s3)C2)c1 (stereo not given) | x | n | n | x | x | x
O=C(Nc1ccc(NC(=O)C2CC2)cc1)c1cccs1 | 3.5µM | 13µM | x | x | 1.3µM | u
Cc1cccc(CNC(=O)c2cccc(NC(=O)N3CCSc4ncccc43)c2)c1 | x | n | x | x | x | x
O=C1c2ccccc2C(=O)N1CCSc1nncs1 | n | n | n | n | n | n
CCOC(=O)c1ccc(NCc2nc3ccccc3n2C)cc1 | 3.2µM | u | x | x | 3.2µM | n
CCc1ccc(Nc2ncc3c(n2)CC(C)(C)CC3=O)cc1 | 3.16µM | 15.1µM | x | x | 2.51µM | u
COc1ccc(C(=O)CSc2nnc(-c3ccc(C)cc3)o2)cc1 | n | n | n | n | n | u
CC(=O)c1cccc(NC(=S)NC(=O)c2cncc(Br)c2)c1 | 2.5µM | u | x | x | u | n
